Bioassay records (PubChem)
Sampled rows, rich in hits. Any-hit rate of the full collection: about 10%.
HEK293 tox – kills HEK 293 cells; HEK 293 viability, ATP luminescence (CellTiter-Glo), 48-72 h; Potency, µM (titrated, usually from 115 µM), without a hit: at the top dose activity change, negative = cytotoxicity, most hits filed as inhibitors; hit rate 6.6% among 94,000; note: nearly all actives have a fitted effect of over 60% in size
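HEK 293 cells seeded at 250 cells/well were exposed to compound for 48 or 72 hr at 37 degree Celsius. Viability taken as ATP content by CellTiter-Glo luminescence.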
NPR1 antag – human Npr1 receptor antagonism; P16066; HEK293 hNpr1 GloSensor cGMP, ANP-stimulated luminescence; Potency, µM (doses to about 46.3 µM), inactives show at the top dose activity change, negative = inhibition, actives largely listed as inhibitors; hit rate 1.6% among 76,000; AID 1347048; calls by dose curve; note: nearly all actives have a fitted effect of over 60% in size
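HEK293 cells stably expressing human Npr1 and cGMP GloSensor pGS-40F, loaded 2 h with 2% GloSensor reagent, given compound 30 min at room temperature. Luminescence read before and 20 min after 0.1 nM hNppA.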
GPT2 inhibitor – GPT2 alanine aminotransferase inhibition | hit rate 0.25% among 100,000 | Recombinant GPT2, coupled pyruvate oxidase/HRP Amplex Red fluorescence | Q8TD30 | Potency, µM (series often up to 57.7 µM), for the others: at the highest dose activity change, negative = inhibition, hits mostly inhibitors; note: nearly all actives have a fitted effect of over 60% in size
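Recombinant GPT2 (10ng/uL) with 250uM a-KG and 2mM L-alanine, 30 min at room temperature, in HEPES pH 7.5 buffer. Pyruvate detected by pyruvate oxidase/HRP/Amplex Red fluorescence after 30 min in the dark; AOA (50uM) as positive control.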
FLuc inh – inhibitors of firefly (Photinus pyralis) luciferase. AID 1347043. hit rate 2.5% among 76,000. Potency, µM (series often up to 115 µM), hits mostly inhibitors. purified P. pyralis luciferase, luminescence, biochemical; note: nearly all actives have a fitted effect of over 65% in size
Target sequence (P08659 whole entry, looked up): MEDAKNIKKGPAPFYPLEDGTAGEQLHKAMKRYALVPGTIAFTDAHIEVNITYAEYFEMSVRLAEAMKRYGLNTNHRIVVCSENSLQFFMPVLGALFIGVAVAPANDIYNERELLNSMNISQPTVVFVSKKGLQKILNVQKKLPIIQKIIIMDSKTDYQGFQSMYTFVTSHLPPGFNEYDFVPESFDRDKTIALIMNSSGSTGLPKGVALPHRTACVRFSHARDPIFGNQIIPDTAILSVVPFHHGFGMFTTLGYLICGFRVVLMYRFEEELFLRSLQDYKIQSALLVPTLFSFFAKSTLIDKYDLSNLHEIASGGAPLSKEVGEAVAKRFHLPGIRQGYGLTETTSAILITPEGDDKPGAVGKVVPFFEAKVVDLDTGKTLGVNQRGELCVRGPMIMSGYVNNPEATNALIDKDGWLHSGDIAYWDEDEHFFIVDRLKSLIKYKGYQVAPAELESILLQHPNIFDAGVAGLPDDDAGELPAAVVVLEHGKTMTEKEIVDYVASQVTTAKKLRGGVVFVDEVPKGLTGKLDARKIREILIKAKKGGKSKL
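Purified 10nM P. pyralis luciferase with 10uM D-luciferin and 10uM ATP in 50mM Tris acetate pH 7.5, 10mM Mg acetate, 0.01% Tween-20, 0.05% BSA. qHTS titration; luminescence read by CCD imager.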
3T3 cytotox – NIH 3T3 cell cytotoxicity. hit rate 4.3% among 94,000. AID 1345082. Potency, µM (titrated, usually from 96.7 µM), for inactives: at the top dose activity change, negative = cytotoxicity, hits mostly inhibitors. NIH 3T3 viability, CellTiter-Glo ATP luminescence, 48-72 h; note: nearly all actives have a fitted effect of over 55% in size
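NIH 3T3 cells at 400 cells/well received 23 nL of compound by pintool and were incubated 48 or 72 h at 37 °C. Viability was read as ATP-coupled CellTiter-Glo luminescence.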
Starred values were filed as active, the others as inactive; i = inactive; ? = inconclusive; . = no result shown; [ ] = dose if it differs, or a comment. Unless noted, calls come from the whole dose curve; as a rule, active = well fitted curve in the direction sought with a large enough effect; inconclusive = small, poorly fitted or top-dose-only effect, or another doubt; inactive = no such curve, though single readings can be large; an effect the other way counts as inactive or inconclusive. % is set by controls: 0 for no effect and ±100 for the full control effect; potency is the fitted concentration of half-maximal effect.

SMILES	HEK293 tox	NPR1 antag	GPT2 inhibitor	FLuc inh	3T3 cytotox
COc1cccc(CN(Cc2ccccc2)[C@H]2C[C@H]3CCOC[C@@]3(c3ccccc3)C2)c1	?	.	.	.	-21.5%
Cc1cc(C(=O)NCc2ccncc2)c2c(C3CCNC3)noc2n1 (stereo not given)	1.6%	.	i	.	-3.2%
CN1C[C@@H](NC(=O)Nc2ccccc2)C[C@H]1c1nc(Cc2ccccc2)no1	?	-2.3%[70.6 µM]	i	44.7µM*	?
O=c1c2nc(Nc3cccc(F)c3)ccc2ncn1Cc1ccccc1	79.4µM*	-19.0%[70.6 µM]	-1.6%[88.5 µM]	?	?
COc1ccccc1-c1cc(Nc2ccc(N3CCOCC3)cc2)c2onc(C)c2n1	63.1µM*	2.4%[70.6 µM]	?	i	?
Cc1ccc(C(=O)N2CCC(Cc3nc(C(C)C)no3)CC2)cc1C	?	?	1.9%	i	44.7µM*
Cc1ccc2oc([C@H]3CCN(C(=O)C4CC4)C3)nc2c1	?	5.1%[70.6 µM]	-5.4%[88.5 µM]	35.5µM*	-18.6%[174 µM]
O=C(NCCN[S+](=O)([O-])c1cccc(C(F)(F)F)c1)c1ccc(-c2cccc(C(F)(F)F)c2)cc1	39.8µM*	.	.	.	28.2µM*
O=C(Cc1ccc(F)cc1)N1CCC2(CC1)CCN(CCc1ccccc1)c1ccccc1O2	44.7µM*	21.0%	i	i	?
C[S+](=O)([O-])CCn1ncc2cc(OCc3cccc(-c4ccoc4)c3)ccc21	70.8µM*	?	-14.1%[88.5 µM]	?	?
COc1cccc(-c2nccc3c(=O)cc(N(C)C)oc23)c1	-0.7%[230 µM]	-5.1%[70.6 µM]	0.4%[88.5 µM]	i	70.8µM*
CCOC(=O)[C@H]1C[C@]2(CCCCN(CCOC(C)=O)C2=O)N(C(=O)OCC)[C@H]1c1ccco1	?	.	.	.	-22.4%
Cn1cnc2cc(-c3ccc(N4CCOCC4)cc3)cc(C(=O)NCc3cccnc3)c21	1.2%[172 µM]	-0.9%[70.6 µM]	i	i	89.1µM*
O=C(CC1CCCC1)N1CCC2(CC1)C(=O)N(c1cccc(F)c1)C2c1ccccc1 (stereo not given)	?	.	0.8%	.	?
COc1ccc(C(=O)N2CCC(Cc3nc(C(C)C)no3)CC2)cc1OC	?	?	i	i	-45.3%
COc1ccccc1CNC(=O)C[C@@H]1c2nc(-c3cccnc3)sc2C[C@@H]2[C@](C)(CO)[C@H](O)CC[C@]21C	?	-10.0%	1.7%	i	79.4µM*
C=CCOCC(O)CN1CCC(=O)N(Cc2ccccc2)Cc2cc(OC)ccc21 (stereo not given)	?	.	.	.	-18.6%
CCOC(=O)C1CCN(C(=O)c2ccc3oc(-c4ccncc4Cl)nc3c2)CC1	?	.	i	.	?
CC(C)N1C(=O)C(CC(=O)NCC2CCN(Cc3ccccc3F)CC2)=C2CCCCC21 (stereo not given)	-21.3%	-3.2%	?	i	-11.4%
N#Cc1ccc(C(=O)N2CCCC(CO)CCNC(=O)CC2)cc1 (stereo not given)	-0.5%	6.6%	i	i	-26.8%
Cc1nn(-c2ccccc2)c2c1C(C(C)C)N(C1CN([S+](=O)([O-])c3c(C)noc3C)C1)C2=O (stereo not given)	-11.9%	.	.	.	-20.2%
COC1CCN(C(=O)Cc2c[nH]c3ncc(-c4cccnc4)cc23)CC1	3.6%[172 µM]	1.4%[70.6 µM]	-26.0%[88.5 µM]	i	79.4µM*
COc1ccccc1-c1nnc2ccc(C(=O)N3CCN(C(C)=O)CC3)cn12	i	.	-0.8%	.	3.2%
O=C1CC(c2ccccc2)N(Cc2ccncc2)CCCN(S(=O)(=O)c2cccc(F)c2)CCN1 (stereo not given)	44.7µM*	-13.3%	i	i	?
Cc1nnc2ccc(N3CCCN(C(=O)c4ccccc4)CC3)nn12	-11.0%[172 µM]	.	.	.	-22.0%[138 µM]
SMILES	HEK293 tox	NPR1 antag	GPT2 inhibitor	FLuc inh	3T3 cytotox
COc1ncccc1-c1nccc2c(=O)cc(N(C)c3ccccc3)oc12	?	-1.9%[70.6 µM]	i	i	35.5µM*
COc1ccc(-c2ccc3c(n2)CN(Cc2ccccc2C)C(=O)CO3)cc1OC	?	-13.2%[70.6 µM]	-10.3%[88.5 µM]	i	?
Cc1cc(CNc2ccc(-c3nc(CCCc4ccccc4)no3)cn2)no1	?	?	?	?	-29.7%
O=C(Cn1cnnn1)NCc1ccc(-c2cnc3c(Oc4ccccc4)nccn23)cc1	?	-16.7%[70.6 µM]	-0.7%[88.5 µM]	i	-21.8%[138 µM]
CCOc1ccccc1CN1CCC2(CCN(C(=O)Cc3ccc(F)cc3)CC2)Oc2ccccc21	35.5µM*	6.4%	i	i	?
Cc1noc2c(NC3CCC(O)CC3)cc(-c3ccc(Cl)cc3)nc12 (stereo not given)	89.1µM*	6.5%[70.6 µM]	i	i	22.4µM*
COc1ccc(CN2CCC3(C2)C(=NC2CCCC2)NC(=O)N3c2cc(F)cc(F)c2)cc1 (stereo not given)	?	.	i	.	?
C[C@]1(CO)[C@H]2Cc3sc(NC(=O)c4c(F)cccc4F)nc3[C@@H](CC(=O)NCc3ccccc3)[C@]2(C)CC[C@H]1O	?	-2.0%	i	i	?
COc1ccc(C(=O)Nc2ccc(-c3noc([C@@H]4CCCN4Cc4cnc5ccccc5c4)n3)cn2)cc1	22.4µM*	12.6µM*	-9.5%	?	28.2µM*
COc1ccc(Nc2ccnc(N3CCCC3C(=O)NCc3ccc(C(F)(F)F)cc3)n2)cc1 (stereo not given)	?	.	?	.	-40.5%
O=C(NCCc1ccc(Cl)cc1)C1CCCCN1Cc1ccc(-c2ccsc2)cc1 (stereo not given)	39.8µM*	.	-9.1%	.	25.1µM*
CN(C)C(=O)c1nc(-c2ccc(Cl)cc2)c2ccccn12	100µM*	7.3%[70.6 µM]	i	?	?
O=C1NC(=NC2CCCCC2)C2(CCN(Cc3ccccc3)C2)N1c1cc(F)cc(F)c1 (stereo not given)	?	.	i	.	31.6µM*
O=C(NCCCc1ccccc1)c1n[nH]c2c1CN(C(=O)c1cc(F)ccc1F)CC2	?	.	-13.3%	.	?
Cn1ncc2c(C(=O)NCCCc3ccccc3)cc(-c3ccc(Cl)cc3)nc21	?	.	4.2%	.	?
Cn1ncc2c(N)nc(NC3CC(c4cc(=O)[nH]c(C5CC5)n4)C3)nc21 (stereo not given)	0.4%	3.7%	?	i	?
CN1c2cc(C(=O)N3CCN(c4ccccc4Cl)CC3)ccc2C(=O)N2CCCCC21 (stereo not given)	39.8µM*	0.0%	i	i	?
O=C(NCc1ccncc1)c1nc2c(o1)CCN(Cc1ccccc1F)CC2	?	?	1.0%[88.5 µM]	i	-26.1%[138 µM]
